Hits are enriched below; roughly 19% of the tested compounds scored in any of these assays.
IL1B secr inh: blocks inflammasome-driven IL-1 beta release | THP-1 LPS/ATP IL-1B secretion, AlphaLISA, 16 h; stronger effect = lower value | activity change, % at 57.5 µM | 360,000 tested, 4.7% active; in the data active = activity change below about -50%; inconclusive = mostly about -30% to -49%
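Secreted IL-1B measured by AlphaLISA bead assay after 16 h compound exposure of THP-1 cells; compounds (final up to 57.5 uM) added 1 h before LPS (250 ng/mL) and ATP (1.25 mM) stimulation; lower signal means less secretion.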
TGFb SMAD3 inh: blocks TGF-b signaling; HepG2 CAGA-GFP TGF-b/SMAD3 reporter, GFP fluorescence, 18 h; TGF-beta stimulated, 500 pg/mL final; Potency, µM (doses to about 46.1 µM), hits mostly inhibitors; 410,000 tested, 1.2% active; also: nearly all actives have a fitted effect of over 65% in size
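Read-out: total well GFP (ex488/em500-530) summed from mean per-cell fluorescence. Cells: HEPG2 CAGA-GFP, 1% FBS DMEM, 18 h at 37 degrees C with 500 pg/mL final TGF-beta. Unstimulated wells served as the full-inhibition control; stimulated DMSO wells = 0%.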
HepG2 viability: counter-screen for TGF-b inhibitors: cytotoxicity in HepG2 cells; 410,000 tested, 0.76% active; HepG2 CAGA-GFP viability, ATP luminescence, 18 h; Potency, µM (titrated, usually from 46.1 µM), actives largely listed as cytotoxic
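CellTiter-Glo luminescence gave cytotoxicity after 18 hours at 37 degrees C. The cells were HepG2 CAGA-GFP in 1% FBS DMEM, stimulated with 500 pg/mL TGF-beta after compound addition. %Activity was normalised to no-cell wells (complete cell-killing) and DMSO (no toxicity), and curves were fitted and classified.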
TDP1 cell noCPT: qHTS for Inhibitors of human tyrosyl-DNA phosphodiesterase 1 (TDP1): qHTS in cells in absence of CPT. DT40 Tdp1-/- hTDP1 cells, no CPT, ATP luminescence, 48 h. Potency, µM (titrated, usually from 46.2 µM), actives largely listed as inhibitors. 420,000 tested, 15% active. AID 686978, 2013; also: nearly all actives have a fitted effect of over 55% in size
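Camptothecin absent (DMSO only). Human TDP1-complemented DT40 knockout cells, 400 cells/well, 37 °C for minimum 48 hr; ATP measured via CellTiter-Glo, 30 min dark incubation, luminescence.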
TDP1 inh: inhibitors of human tyrosyl-DNA phosphodiesterase TDP1; recombinant TDP1, AlphaScreen DNA substrate cleavage; Potency, µM (top dose mostly 130 µM), hits mostly inhibitors; Q9NUW8; 350,000 tested, 0.28% active; also: nearly all actives have a fitted effect of over 40% in size
Target sequence (Q9NUW8 whole entry, looked up): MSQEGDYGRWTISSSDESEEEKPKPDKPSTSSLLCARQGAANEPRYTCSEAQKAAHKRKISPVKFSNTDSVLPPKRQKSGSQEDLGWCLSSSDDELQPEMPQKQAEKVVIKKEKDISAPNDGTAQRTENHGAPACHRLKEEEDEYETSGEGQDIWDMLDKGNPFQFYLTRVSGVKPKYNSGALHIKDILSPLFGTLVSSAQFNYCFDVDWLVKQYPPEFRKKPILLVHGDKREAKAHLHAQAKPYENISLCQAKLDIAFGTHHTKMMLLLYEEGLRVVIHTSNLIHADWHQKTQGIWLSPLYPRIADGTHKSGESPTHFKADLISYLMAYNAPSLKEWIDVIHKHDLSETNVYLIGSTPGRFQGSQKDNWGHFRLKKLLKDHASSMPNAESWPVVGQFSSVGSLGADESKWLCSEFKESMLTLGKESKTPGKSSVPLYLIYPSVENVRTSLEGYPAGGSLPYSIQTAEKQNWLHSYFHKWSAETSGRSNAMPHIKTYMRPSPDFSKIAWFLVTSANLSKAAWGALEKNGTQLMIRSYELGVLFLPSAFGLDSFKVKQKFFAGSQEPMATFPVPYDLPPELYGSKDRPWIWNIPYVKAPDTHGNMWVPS
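Signal: AlphaScreen proximity between streptavidin donor and anti-FITC acceptor beads on intact substrate. Reaction: Tdp1 1 nM, substrate 15 nM final, 5 min RT after 15 min compound preincubation.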
TDP1 cell CPT: growth inhibition of DT40 Tdp1-/-;hTDP1 cells with camptothecin (screen for TDP1 inhibitors). chicken DT40 Tdp1-/-;hTDP1 cells + 20 nM CPT, ATP luminescence, 48 h. Potency, µM (highest dose often 46.2 µM), hits mostly inhibitors. 420,000 tested, 12% active; also: nearly all actives have a fitted effect of over 55% in size
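Chicken DT40 Tdp1-/- cells complemented with human TDP1, 400 cells/well, exposed to compounds plus 20 nM camptothecin for at least 48 h at 37 C; viability read as ATP content by CellTiter-Glo luminescence.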
Each line names hits and unclear results; the compound was inactive in the other large screens. Unless noted, calls follow the shape of the dose curve; as a rule, active = well fitted curve in the direction sought with a large enough effect; inconclusive = small, poorly fitted or top-dose-only effect, or another doubt; inactive = no such curve, though single readings can be large; an effect the other way counts as inactive or inconclusive.

Cc1ccc(Sc2ccc(N3CCCC(C(=O)Nc4ccc(F)cc4)C3)nn2)cc1 (stereo not drawn)	TGFb SMAD3 inh inconclusive, TDP1 cell noCPT inconclusive, TDP1 cell CPT inconclusive (no result: IL1B secr inh)
Cc1cccc(Nc2nnc(SCC(=O)NCC3CCCO3)s2)c1 (stereo not drawn)	none
COc1cc(OC)c(Nc2nc3ccc(C)cc3n3nnnc23)cc1Cl	none (no result: IL1B secr inh)
COc1ccccc1Nc1cc2cc(Br)ccc2c(=O)[nH]1	TGFb SMAD3 inh inconclusive, TDP1 cell noCPT 5.2µM, TDP1 cell CPT 2.6µM (no result: TDP1 inh)
CC(NC(=O)c1ccc(-c2ccccc2)cc1)C(c1ccccc1)N1CCOCC1 (stereo not drawn)	TDP1 cell noCPT 13µM, TDP1 cell CPT inconclusive
CCCOC(=O)/C(=C\C=C\c1ccco1)NC(=O)c1ccccc1	TDP1 cell noCPT 21µM, TDP1 cell CPT 13µM
CC(=O)c1cccc(NC(=O)Nc2sc3nc4n(c(=O)c3c2C)CCC(C)CC4)c1 (stereo not drawn)	TDP1 cell noCPT 8.2µM, TDP1 cell CPT inconclusive (no result: IL1B secr inh)
O=C(Nc1nc2ccccc2n1CCOc1ccccc1Cl)c1ccccc1	TDP1 cell noCPT inconclusive, TDP1 cell CPT inconclusive (no result: IL1B secr inh)
O=C1CCC(=O)N1N1C(=O)C2C3c4ccccc4C(c4ccccc43)C2C1=O (stereo not drawn)	none
COc1cccc(-c2nn(-c3ccc(C)cc3)cc2C(=O)NCC2CCCO2)c1 (stereo not drawn)	TDP1 cell noCPT inconclusive, TDP1 cell CPT inconclusive
Cc1ccc(C)c(NC(=O)Cn2cc(S(=O)(=O)Cc3cccc(Cl)c3)c3ccccc32)c1	TDP1 cell noCPT inconclusive, TDP1 cell CPT 16.4µM (no result: IL1B secr inh)
Clc1ccc(CN2CCc3nc(Nc4ccc5c(c4)OCCO5)ncc3C2)cc1	TGFb SMAD3 inh inconclusive, TDP1 cell noCPT 13µM, TDP1 cell CPT 16µM (no result: IL1B secr inh)
CCOc1ccccc1CNCc1ccc(F)cc1	IL1B secr inh -51.4, TDP1 cell noCPT inconclusive
CC1S/C(=N/N=C2CCC(C(C)(C)C)CC2)NC1=O (stereo not drawn)	TGFb SMAD3 inh inconclusive, TDP1 cell noCPT inconclusive, TDP1 cell CPT inconclusive
CCOC(=O)N1CCN(C(=O)c2cc3n(n2)C(C(F)(F)F)CC(c2ccc4c(c2)OCO4)N3)CC1 (stereo not drawn)	TGFb SMAD3 inh inconclusive, TDP1 cell noCPT 15µM, TDP1 cell CPT inconclusive
COc1cc2c(cc1OC)C(=O)CCC2	TGFb SMAD3 inh inconclusive, TDP1 cell noCPT 16µM, TDP1 cell CPT 15µM (no result: TDP1 inh)
O=C(C=Cc1ccccc1)CC(c1ccccc1)N1CCOCC1 (stereo not drawn)	IL1B secr inh -98, TGFb SMAD3 inh inconclusive, HepG2 viability 13µM, TDP1 cell noCPT 3.3µM, TDP1 cell CPT 4.1µM (no result: TDP1 inh)
COc1ccc(CC(=O)NCc2ccc(-n3cccc3)cc2)cc1OC	TDP1 cell noCPT 2.3µM, TDP1 cell CPT 2.3µM (no result: TDP1 inh)
COc1ccccc1/C=C/C(=O)NC(=S)NC(C)C	TGFb SMAD3 inh inconclusive, TDP1 cell noCPT 16µM, TDP1 cell CPT inconclusive
CCCn1c(-c2ccc(F)cc2)nc2c(NC3CCN(Cc4ccccc4)CC3)nc(C)nc21	none (no result: IL1B secr inh, TGFb SMAD3 inh, HepG2 viability, TDP1 cell noCPT, TDP1 cell CPT)
CCOC(=O)[C@@H]1[C@H]2COc3ccccc3[C@H]2N2C(=O)N(c3cccc(C)c3)C(=O)[C@]12C	none
CCC(CC)C(=O)NCCCCc1ccccc1	none
NC(=O)C1CC(=O)N(c2ccc(OCc3ccc(Cl)cc3)cc2)C1 (stereo not drawn)	TDP1 cell noCPT 23µM, TDP1 cell CPT inconclusive
